The subject of experiment [1] is Human papillomavirus type 1a protein E7 (residues 44-93). In words: small molecules binding HPV E7 44-93 – biochemical, small-molecule microarray, residues 44-93, 635 nm fluorescence, primary screen (AID 1108).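 Also: E7 fragment applied at 1 µg/mL in TBST for 1 h at 4 C; score combines spot fluorescence with its signal to noise ratio.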 The conditions noted are these: fluorescence 635 nm, higher = more signal.
A short description of experiment [2]: hepatitis C replication reporter changes, two-sided – Huh7 cells, luciferase reporter, HCV replication inhibitor project, primary screen (AID 1109).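 Also: huh7 hepatoma cells harbouring a luciferase neomycin HCV replicon reporter; luciferase luminescence as measure of HCV replicon replication; test concentration not given here.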 The following applies: Huh7 HCV replicon luciferase reporter, 48 h; higher = more signal. Background: A reporter such as luciferase makes a cellular process visible.
Experiment [3] addresses Left-right determination factor 2 (Homo sapiens) (UniProt O00292). In words: small molecules binding LEFTY2 protein – biochemical, small-molecule microarray, 635 nm fluorescence scan, primary screen (AID 1110). The conditions noted are these: higher = more signal.
Experiment [4] addresses Calmodulin-1 (Homo sapiens) (UniProt P0DP23). As to the kind of experiment: small molecules binding calmodulin-1 with EGTA – biochemical, small-molecule microarray, Cy5-labelled CALM1, profiling panel (AID 1111).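 Also: labelled calmodulin applied in Tris saline Tween buffer holding calcium plus EGTA and DTT.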 The following applies: Cy5-CALM1 binding fluorescence, higher = more signal.
Experiment [5] shares this target. In words: small molecules binding Ca-loaded calmodulin-1 – biochemical, small-molecule microarray, Cy5-labelled CALM1, plus calcium, artefact control for SMM control-protein annotation, profiling panel (AID 1112).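 Also: score merges spot fluorescence with signal to noise from triplicate slides.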 The conditions noted are these: Cy5-CALM1 binding fluorescence, higher = more signal.
Experiment [6] in a line: probe aWnt5a binding to arrayed compounds – biochemical, biotinylated probe, 635/667 nm fluorescence, primary screen (AID 1113).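 Also: score merges 667 nm fluorescence intensity with signal-to-noise per printed feature.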 The following applies: small-molecule microarray, higher = more signal.
Experiment [7] is described as follows: probe aShh binding to arrayed compounds – biochemical, biotinylated probe, 635/667 nm fluorescence, primary screen (AID 1114).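 Also: probe is biotin-labelled aShh protein from a stem cell growth factor screen; measures binding of labelled protein to compounds printed on the slide; score merges feature fluorescence at 667 nm with signal-to-noise.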 The conditions noted are these: small-molecule microarray, higher = more signal.
Experiment [8] is described as follows: probe aNog binding to arrayed compounds – biochemical, biotinylated probe, 635/667 nm fluorescence, primary screen (AID 1115).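 Also: probe is biotinylated aNog protein used at 0.15 µg/mL for 1 h at 4 C; z-score combines 667 nm fluorescence of each spot with its signal to noise.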 The following applies: small-molecule microarray, higher = more signal.
Experiment [9] concerns the target Torsin-1A-interacting protein 1 (Homo sapiens) (UniProt Q5JTV8). In words: compound microarray binding of lysate hLAP1 – cell lysate, small-molecule microarray, COS7 lysate, 635/667 nm fluorescence, primary screen (AID 1116). The conditions noted are these: 635 nm fluorescence, higher = more signal.
The target of experiment [10] is Alpha-bungarotoxin (Bungarus multicinctus) (UniProt P60615). As to the kind of experiment: compounds binding labelled alpha-BTX control protein – biochemical, small-molecule microarray, Alexa647 label, 635/667 nm fluorescence, artefact control for SMM control protein annotation, profiling panel (AID 1117). The following applies: alpha-BTX-A647 binding fluorescence, higher = more signal.

Molecules are shown by their SMILES.

Chain of Torsin-1A-interacting protein 1 (Homo sapiens) (Q5JTV8 whole entry, looked up): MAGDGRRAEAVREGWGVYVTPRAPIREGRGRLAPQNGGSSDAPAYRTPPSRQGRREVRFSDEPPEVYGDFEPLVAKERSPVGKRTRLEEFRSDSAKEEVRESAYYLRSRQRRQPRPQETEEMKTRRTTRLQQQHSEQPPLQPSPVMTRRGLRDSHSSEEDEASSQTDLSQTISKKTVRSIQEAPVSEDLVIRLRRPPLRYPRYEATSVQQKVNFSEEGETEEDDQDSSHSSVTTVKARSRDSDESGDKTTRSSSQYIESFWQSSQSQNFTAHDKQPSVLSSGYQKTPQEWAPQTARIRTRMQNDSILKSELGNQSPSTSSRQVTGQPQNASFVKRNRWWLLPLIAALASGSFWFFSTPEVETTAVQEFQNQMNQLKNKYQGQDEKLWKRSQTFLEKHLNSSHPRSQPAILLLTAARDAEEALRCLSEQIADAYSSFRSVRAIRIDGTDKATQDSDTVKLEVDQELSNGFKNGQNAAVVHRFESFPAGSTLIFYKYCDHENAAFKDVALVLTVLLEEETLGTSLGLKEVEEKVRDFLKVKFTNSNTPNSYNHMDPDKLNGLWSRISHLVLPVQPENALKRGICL
Chain of Left-right determination factor 2 (Homo sapiens) (O00292 whole entry, looked up): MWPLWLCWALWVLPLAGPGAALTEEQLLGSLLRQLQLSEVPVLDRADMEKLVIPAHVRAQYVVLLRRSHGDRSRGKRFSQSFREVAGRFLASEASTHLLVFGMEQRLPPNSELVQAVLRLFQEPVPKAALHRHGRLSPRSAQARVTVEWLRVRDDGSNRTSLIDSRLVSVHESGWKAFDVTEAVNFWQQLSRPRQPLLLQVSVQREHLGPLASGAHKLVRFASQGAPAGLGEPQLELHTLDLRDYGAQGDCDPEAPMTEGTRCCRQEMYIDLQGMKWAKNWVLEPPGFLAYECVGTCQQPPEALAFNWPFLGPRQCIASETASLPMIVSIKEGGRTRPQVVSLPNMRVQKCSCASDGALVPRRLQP
Chain of Alpha-bungarotoxin (Bungarus multicinctus) (P60615 whole entry, looked up): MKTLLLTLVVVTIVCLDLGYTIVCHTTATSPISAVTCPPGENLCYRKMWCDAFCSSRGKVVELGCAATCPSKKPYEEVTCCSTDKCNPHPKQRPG

On to `[N-]=[N+]=Nc1ccccc1C[C@]1(C(=O)NCC(O)CO)COC(c2ccc(OCCCO)cc2)=N1` (stereo not given in full), for which the composite z-score in experiment [1] was 0.776; in [3] it was -0.314; in experiment [4] it was 1.32; in [5] it was 0.37; in [6], -0.132; in experiment [7], 0.275. The values for the composite z-score in experiment [8], in [9] and in experiment [10] were -0.236, 2.01 and -0.633, respectively. Also, the z-score in [2] is -0.677.

Consider `O=C1O[C@H](c2ccccc2)[C@H](c2ccccc2)N2[C@H]1[C@@H](C(=O)O)[C@]1(C(=O)Nc3ccc(C#CCCO)cc31)[C@H]2c1ccccc1OCCO`, for which the composite z-score in experiment [1] was 1.24; in [3], -0.587; in experiment [4], 0.4; in experiment [5], 0.0772; in [6], -0.139; in [7], 0.0141. For the same compound, the composite z-score is -0.539 in experiment [8], 0.182 in [9] and 0.649 in experiment [10]. For the same compound, in experiment [2], the z-score was -0.488.

For the compound `CO[C@H]1O[C@H](CO)[C@@H](OC(=O)Nc2ccccc2)[C@H](OC(=O)c2cc3ccccc3[nH]2)[C@H]1OC(=O)c1cc2ccccc2[nH]1`, the composite z-score came to 0.0679 in experiment [1]; 0.165 in [3]; 0.204 in experiment [4]; 0.47 in experiment [5]; 0.0642 in experiment [6]; 0.14 in experiment [7]. In addition, the composite z-score in experiment [8] was -0.367; in experiment [9], 0.621; in [10] it was 0.326. The z-score in experiment [2] was -2.05.

As to `[N-]=[N+]=Nc1ccccc1C[C@@]1(C(=O)NCCN2CCOCC2)N=C(c2ccc(OCCCO)cc2)O[C@@H]1c1ccccc1N=[N+]=[N-]`, the composite z-score in experiment [1] was -0.241; in experiment [3] it was 0.0057; in [4], 1.94; in experiment [5], 0.455; in experiment [6], 0.0543; in experiment [7], 0.411. In addition, the composite z-score was -0.406 in experiment [8], 1.08 in experiment [9] and 1.74 in experiment [10]. In experiment [2], this compound returned a z-score of -2.99.

In the case of `COCCOC(=O)N1C(=O)[C@@]2(c3cc(C#CC4=CCCCC4)ccc31)[C@H](c1ccccc1OCCO)N1[C@H](c3ccccc3)[C@H](c3ccccc3)OC(=O)[C@H]1[C@@H]2C(=O)N1CCN(c2ncccn2)CC1`, the composite z-score in experiment [1] is 1.28; in experiment [3] it was 0.718; in [4], 0.501; in experiment [5], 0.466; in experiment [6] it was -0.206; in experiment [7] it was 0.0048. Besides, the composite z-score is -0.404 in experiment [8], 0.0174 in experiment [9] and 0.511 in [10]. This compound also showed a z-score in [2] of -2.1.

For `CN1C(=O)C2C=CC(C(O)c3cccn3C)N(Nc3ccc([N+](=O)[O-])cc3[N+](=O)[O-])C2C1=O` (stereo not given), the composite z-score was 0.0443 in experiment [1]; -0.135 in [3]; 1.08 in experiment [4]; 0.212 in [5]; 0.0357 in experiment [6]; 0.496 in [7]. Further, the composite z-score in experiment [8] was 0.31; in [9] it was -0.0083; in experiment [10], 0.401. Moreover, the z-score in experiment [2] is -0.0091.

As for `Cc1ccc(NN2C(C(O)c3c(F)cccc3Cl)C=CC3C(=O)N(C4CCCCC4)C(=O)C32)cc1` (stereo not given), the composite z-score in [1] was 0.51; in experiment [3], -0.348; in experiment [4], 1.96; in experiment [5] it was 1.14; in [6], -0.0179; in experiment [7] it was 0.261. Also, the figures for the composite z-score in experiment [8], in experiment [9] and in [10] were 1.22, 0.983 and 1.93, respectively. In [2], this compound came in with a z-score of -1.26.

With `CCCNC(=O)[C@@H]1c2ccccc2C(=O)N(Cc2ccc(OC(F)(F)F)cc2)[C@H]1c1ccc(CO)cc1`, the composite z-score in experiment [1] was 0.957; in experiment [3], -0.144; in experiment [4], 0.222; in experiment [5] it was 0.237; in [6], 0.0077; in [7], 0.292. Besides, the results for the composite z-score in [8], in experiment [9] and in experiment [10] were 0.0303, 0.448 and 0.102, respectively. In addition, in experiment [2], the z-score is -0.808.

Regarding `COC(=O)C(CC#Cc1ccc2c(c1)[C@]1(C(=O)N2)[C@H](c2ccc(O)cc2)N2[C@H](c3ccccc3)[C@H](c3ccccc3)OC(=O)[C@H]2[C@@H]1C(=O)NC[C@H](O)c1ccccc1)C(=O)OC`, the composite z-score in [1] was 0.829; in experiment [3], 0.337; in experiment [4], 0.175; in experiment [5] it was -0.102; in experiment [6], -0.0606; in experiment [7] it was -0.0709. Further, the figures for the composite z-score in experiment [8], in experiment [9] and in experiment [10] were 0.0169, 1.24 and 0.624, respectively. In addition, the z-score in experiment [2] was -1.04.

Turning to `COCC(=C=CC[C@H](O)c1ccc(OCCO)cc1)CCO`, the composite z-score in experiment [1] was 0.364; in experiment [3], 0.774; in experiment [4] it was -0.31; in [5], -0.618; in experiment [6], -0.0239; in [7] it was -0.138. Also, the composite z-score in experiment [8] was -0.0898; in experiment [9], 1.6; in experiment [10], -0.829. The z-score in experiment [2] is -0.794.

With `CCCCCN1CC=CC23O[C@@H]4C=CCCOC(=O)C4[C@H]2C(=O)N(CCCCCCO)[C@@H]3C1=O` (stereo not given in full), the composite z-score in experiment [1] was 0.521; in experiment [3] it was -0.287; in experiment [4], -0.711; in experiment [5], -0.533; in [6], -0.168; in [7] it was -0.0769. Moreover, the results for the composite z-score in experiment [8], in experiment [9] and in [10] were -0.316, 0.564 and -0.675, respectively. The z-score in experiment [2] is 0.525.

In the case of `CCOC(=O)C1=CC[C@@H](c2ccccc2)N(S(=O)(=O)c2ccc(C)cc2)[C@H]1c1ccccc1`, the composite z-score in experiment [1] is 1.1; in experiment [3], 0.0056; in experiment [4], 0.578; in experiment [5] it was 0.626; in experiment [6], 0.0037; in [7], -0.138. In addition, the composite z-score in experiment [8] was -0.0496; in experiment [9] it was 0.46; in experiment [10], 0.995. This compound returned a z-score in experiment [2] of -0.667.
